Among all 5,500 compounds or so, about 2,000 (36%) were called active. Not shown: some 18% with an inconclusive outcome. No stated cut-off is given here; in the data, active means normalized growth mostly below about 0.91 (no sharp cut-off); inconclusive means no clear call, values can overlap the other calls; inactive means mostly above about 0.92. The list shows a part of the results.
Assay: chemical genetic growth profiling, strain panel (AID 1159580);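 further: tested at 20 µM; growth read once vehicle control cultures reached saturation at 30 °C; 1 = growth at the plate median or of vehicle wells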
Conditions: S. cerevisiae deletion strains, growth OD
[1] = locus YHR030C, strain SLT2, stronger effect = lower value
[2] = locus YHR079C, strain IRE1, stronger effect = lower value
[3] = locus YJL095W, strain BCK1, stronger effect = lower value
[4] = locus YJR066W, strain TOR1, stronger effect = lower value
[5] = locus YLR113W, strain HOG1, stronger effect = lower value
[6] = locus YNL183C, strain NPR1, stronger effect = lower value
[7] = locus YOR231W, strain MKK1, stronger effect = lower value
[8] = locus YPL256C, strain CLN2, stronger effect = lower value

Measured: normalized growth

CN1[C@@H]2CC[C@@H]1CC(O)C2 (stereo partly drawn)
inactive: [1] 1.03 | [2] 1.04 | [3] 1.05 | [4] 0.983 | [5] 0.98 | [6] 0.986 | [7] 1.01 | [8] 1.06

CCN1C[C@]2(OC(=O)c3ccccc3NC(C)=O)CCC(OC)[C@]34C1[C@H](CC23)[C@@]1(O)CC(OC)[C@H]2CC4C1(O)[C@H]2OC (stereo partly drawn)
inactive: locus YAL021C, strain ccr4, stronger effect = lower value 0.966 | locus YAL026C, strain drs2, stronger effect = lower value 0.981 | locus YAL030W, strain snc1, stronger effect = lower value 0.977 | locus YBL061C, strain skt5, stronger effect = lower value 0.971 | locus YBR009C, strain hhf1, stronger effect = lower value 0.985 | locus YBR023C, strain chs3, stronger effect = lower value 0.977 | locus YBR171W, strain sec66, stronger effect = lower value 0.96 | locus YBR231C, strain swc5, stronger effect = lower value 0.972 | locus YBR279W, strain paf1, stronger effect = lower value 0.979 | locus YCL011C, strain gbp2, stronger effect = lower value 0.947 | locus YCL016C, strain dcc1, stronger effect = lower value 0.971 | locus YCL061C, strain MRC1, stronger effect = lower value 1 | locus YCL069W, strain vba3, stronger effect = lower value 0.955 | locus YCR088W, strain abp1, stronger effect = lower value 0.946 | locus YDL005C, strain med2, stronger effect = lower value 0.948 | locus YDL040C, strain nat1, stronger effect = lower value 0.969 | locus YDR001C, strain nth1, stronger effect = lower value 0.977 | locus YDR069C, strain doa4, stronger effect = lower value 0.953 | locus YDR137W, strain rgp1, stronger effect = lower value 1.02 | locus YDR159W, strain sac3, stronger effect = lower value 0.979 | locus YDR195W, strain ref2 0.963 | locus YDR297W, strain sur2, stronger effect = lower value 0.967 | locus YDR334W, strain swr1, stronger effect = lower value 0.974 | locus YDR335W, strain msn5, stronger effect = lower value 0.958 | locus YDR392W, strain spt3, stronger effect = lower value 0.921 | locus YEL003W, strain gim4, stronger effect = lower value 0.98 | locus YEL037C, strain rad23, stronger effect = lower value 0.958 | locus YEL061C, strain CIN8 (second series), stronger effect = lower value 0.963 | locus YER015W, strain faa2, stronger effect = lower value 0.974 | locus YER016W, strain bim1, stronger effect = lower value 0.979 | locus YER111C, strain swi4, stronger effect = lower value 0.986 | locus YER155C, strain BEM2 (second series), stronger effect = lower value 0.974 | locus YFR010W, strain ubp6, stronger effect = lower value 0.975 | locus YGL167C, strain pmr1, stronger effect = lower value 0.974 | locus YGL173C, strain kem1, stronger effect = lower value 0.972 | locus YGL227W, strain vid30, stronger effect = lower value 0.956 | locus YGL240W, strain doc1, stronger effect = lower value 0.973 | locus YGL253W, strain hxk2, stronger effect = lower value 0.963 | locus YHR013C, strain ard1, stronger effect = lower value 0.969 | locus YHR027C, strain rpn1, stronger effect = lower value 0.992 | [1] 0.976 | [2] 0.98 | locus YHR142W, strain chs7, stronger effect = lower value 0.95 | locus YJL092W, strain hpr5, stronger effect = lower value 0.953 | locus YJL095W, strain BCK1 (second series), stronger effect = lower value 0.974 | [3] 0.97 | locus YJL115W, strain asf1, stronger effect = lower value 0.973 | locus YJL129C, strain trk1, stronger effect = lower value 0.961 | locus YJL154C, strain vps35, stronger effect = lower value 0.952 | locus YJL164C, strain tpk1, stronger effect = lower value 0.983 | locus YJL166W, strain qcr8, stronger effect = lower value 0.979 | locus YJL187C, strain SWE1, stronger effect = lower value 0.987 | [4] 0.975 | locus YKL160W, strain elf1, stronger effect = lower value 0.979 | locus YKR026C, strain gcn3, stronger effect = lower value 0.975 | locus YKR091W, strain srl3, stronger effect = lower value 0.979 | locus YLL001W, strain dnm1, stronger effect = lower value 0.993 | locus YLL026W, stronger effect = lower value 0.984 | locus YLL041C, strain sdh2, stronger effect = lower value 0.978 | locus YLR027C, strain aat2, stronger effect = lower value 0.967 | [5] 0.969 | locus YLR221C, strain rsa3, stronger effect = lower value 0.976 | locus YLR258W, strain gsy2, stronger effect = lower value 0.974 | locus YLR262C, strain YPT6 (second series), stronger effect = lower value 1.04 | locus YLR320W, strain mms22, stronger effect = lower value 0.983 | locus YLR342W, strain FKS1, stronger effect = lower value 0.961 | locus YLR357W, strain rsc2, stronger effect = lower value 0.945 | locus YLR370C, strain arc18, stronger effect = lower value 0.973 | locus YLR384C, strain iki3, stronger effect = lower value 0.959 | locus YML120C, strain ndi1, stronger effect = lower value 0.974 | locus YMR058W, strain fet3, stronger effect = lower value 0.989 | locus YMR125W, strain sto1, stronger effect = lower value 0.953 | locus YMR129W, stronger effect = lower value 0.98 | locus YMR205C, strain PFK2, stronger effect = lower value 0.993 | locus YMR231W, strain pep5, stronger effect = lower value 0.953 | locus YNL071W, strain lat1, stronger effect = lower value 0.956 | [6] 0.905 | locus YNL209W, strain ssb2, stronger effect = lower value 0.974 | locus YNL248C, strain rpa49, stronger effect = lower value 0.98 | locus YNL322C, strain KRE1 (second series), stronger effect = lower value 0.972 | locus YNR049C, strain mso1, stronger effect = lower value 0.979 | locus YOR001W, strain rrp6, stronger effect = lower value 0.961 | locus YOR070C, strain gyp1, stronger effect = lower value 0.964 | locus YOR080W, strain dia2, stronger effect = lower value 0.97 | locus YOR083W, strain WHI5, stronger effect = lower value 0.973 | locus YOR106W, strain vam3, stronger effect = lower value 0.959 | [7] 0.978 | locus YOR265W, strain rbl2, stronger effect = lower value 0.982 | locus YOR270C, strain vph1, stronger effect = lower value 0.975 | locus YOR290C, strain snf2, stronger effect = lower value 0.986 | locus YPL051W, strain arl3, stronger effect = lower value 0.979 | locus YPL078C, strain atp4, stronger effect = lower value 0.971 | locus YPL106C, strain sse1, stronger effect = lower value 0.923 | locus YPL240C, strain hsp82, stronger effect = lower value 0.963 | [8] 0.956

— PubChem BioAssay AID1159580 (chemical genetic matrix, 2015)
